Experimental findings from PubChem BioAssay (NCI) are described below.

Molecules are shown by their SMILES. About 79,000 compounds went through this panel and 15% of them were active in at least one assay; those are over-represented in the sample as a whole. Values without a mark were called inactive. Rule as the data show it: active = growth inhibition above about 70%; inactive = the rest.

The nature of one experiment: NCI Yeast Anticancer Drug Screen. Data for the rad50 strain (AID 155).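 Also: 0% = growth of vehicle-only cultures of the same strain.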 The conditions noted are these: S. cerevisiae rad50 strain growth inhibition; at 50.0 µM; stronger effect = higher value. In outline:
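Relative growth inhibition (compound vs vehicle) was measured in yeast with a defined repair-gene alteration.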
With `COc1cc(-c2cc(=O)c3ccc(O)cc3o2)cc(OC)c1OC`, the growth inhibition was 10.1%.

`O=C(O)C1(c2ccc(Cl)cc2)CCCC1`: the growth inhibition is 12.1%.

For the molecule `COc1ccc2ccccc2c1/C=N/N1CCCCC1`, the growth inhibition was 32.3%.

With `Cc1ccc(-c2nc3cc(Cl)ccc3c(=O)o2)cc1`, the growth inhibition is 14.6%.

As to `ClCCCC1(CCCCl)OCCO1`, the growth inhibition is -21.3%.

Regarding `CCOC(=O)/C=C(\C)Nc1ccc(F)cc1`, the growth inhibition was -0.5%.

For `CCCCCCCCCCCCCCCC(C)(C)O`, the growth inhibition is -29%.

For `CCOC(=O)C(C#N)C(C(C)=O)C(=O)OCC` (centres undefined), the growth inhibition is 9.15%.

As for `CN1C(=S)c2ccccc2S1(=O)=O`, the growth inhibition is -6.6%.

For `Cc1ccc(N2CCOC2=O)cc1N1CCOC1=O`, the growth inhibition was -8.3%.

Regarding `CCCCCCC(=O)C(CCCC)(C(=O)OCC)C(=O)OCC`, the growth inhibition was 0.4%.

As to `CCOC(=O)CCc1ccc(O)c(O)c1`, the growth inhibition was 4.9%.

For `Nc1cc(S(=O)(=O)c2ccc(O)c(N)c2)ccc1O`, the growth inhibition is 5.1%.

As for `Fc1ccc(P(c2ccc(F)cc2)c2ccc(F)cc2)cc1`, the growth inhibition is 41.4%.

Turning to `C=CCCCCCCCCC(=O)Cl`, the growth inhibition was 33.9%.

On to `COc1cc(/C=N/NC(=O)c2cccs2)cc(OC)c1OC`, for which the growth inhibition is -12.8%.

As for `CC(=O)C1=CCC2C3CC(C)=C4CC(O)CCC4(C)C3CCC12C` (centres undefined), the growth inhibition is 24.9%.

For the molecule `O=c1oc(-c2ccc(Cl)cc2)nc2cc(Cl)ccc12`, the growth inhibition is -20.6%.

Turning to `CC1CC(C)(C)N=C(Cc2ccccc2)O1` (centres undefined), the growth inhibition was -26.6%.

Another experiment in a line: NCI Yeast Anticancer Drug Screen. Data for the mec2-1 strain (AID 157). The following applies: S. cerevisiae mec2-1 strain, at 50.0 µM, stronger effect = higher value. In outline: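 Mutant yeast (mec2-1) grown with compound; growth inhibition relative to vehicle control reported.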
For `O=C(O)CSCc1nc2ccccc2[nH]1`, the growth inhibition is -15.7%.

As to `COc1cc(-c2cc(=O)c3c(C)cc(O)cc3o2)cc(OC)c1OC`, the growth inhibition was -9%.

With `OCC1OC(Nc2ccccc2O)C(O)C(O)C1O` (centres undefined), the growth inhibition was 15.6%.

Consider `CN(c1ccccc1Cl)S(C)(=O)=O`, for which the growth inhibition is -42.6%.

Consider `COc1ccc(C(C#N)N2CCOCC2)cc1` (centres undefined), for which the growth inhibition is -11.7%.

For the molecule `Cn1/c(=N\N=C\C(=O)O)sc2ccccc21`, the growth inhibition was -13.8%.

With `CC1(O)CC2CC1C(C(=O)O)C2C(=O)O` (centres undefined), the growth inhibition was -27.6%.

Turning to `O=C(O)/C=C\C(=O)Nc1ccccc1NC(=O)/C=C/C(=O)O`, the growth inhibition was -26.1%.

Consider `Cc1ccc(S(=O)(=O)Nc2ccccc2C2Nc3ccccc3C(=O)O2)cc1` (centres undefined), for which the growth inhibition was -7.4%.

For the molecule `Cn1c(=S)sc2ccc3ccccc3c21`, the growth inhibition was -11.1%.

As to `CCOC(=O)NC(C)(C)CN(C(=O)OCC)c1ccccc1`, the growth inhibition was -39.6%.

In the case of `CCCN(CCC)CCC(=O)OCC`, the growth inhibition was -29.2%.

As to `CCOc1ccc(/C=C(/C#N)C(N)=O)cc1`, the growth inhibition was -8.1%.

In the case of `C=CCNC(=O)C(O)C(O)C(=O)NCC=C` (centres undefined), the growth inhibition is -32.5%.

As for `CC(/C=N/N1C(=O)c2ccccc2C1=O)c1ccccc1` (centres undefined), the growth inhibition is -11.6%.

As for `O=C1OC(c2ccc(Cl)cc2)=N/C1=C\c1ccccc1`, the growth inhibition was -5.5%.

With `COc1ccc(-c2cc(=O)c3c(ccc4ccccc43)o2)cc1`, the growth inhibition is 3.4%.

Take `COc1cc(/C=C2/SC(=S)NC2=O)cc(OC)c1OC`: the growth inhibition was -1.4%.

Consider `O=c1c(=O)n(CCO)n(CCO)c(=O)n1CCO`, for which the growth inhibition is -28.9%.

Take `COc1cc(-c2cc(=O)c3ccc(O)cc3o2)cc(OC)c1OC`: the growth inhibition is -32.4%.

Take `O=C(O)C1(c2ccc(Cl)cc2)CCCC1`: the growth inhibition was 8.75%.

For the molecule `COc1ccc2ccccc2c1/C=N/N1CCCCC1`, the growth inhibition was 19.6%.

For `Cc1ccc(-c2nc3cc(Cl)ccc3c(=O)o2)cc1`, the growth inhibition was -11.3%.

In the case of `ClCCCC1(CCCCl)OCCO1`, the growth inhibition is -25.1%.

Regarding `CCOC(=O)/C=C(\C)Nc1ccc(F)cc1`, the growth inhibition was -17.6%.

On to `CCCCCCCCCCCCCCCC(C)(C)O`, for which the growth inhibition is -27.6%.

On to `CCOC(=O)C(C#N)C(C(C)=O)C(=O)OCC` (centres undefined), for which the growth inhibition was -1.45%.

With `CN1C(=S)c2ccccc2S1(=O)=O`, the growth inhibition was -14.4%.

Turning to `Cc1ccc(N2CCOC2=O)cc1N1CCOC1=O`, the growth inhibition was -32.6%.

In the case of `CCCCCCC(=O)C(CCCC)(C(=O)OCC)C(=O)OCC`, the growth inhibition is -9.4%.

For the molecule `CCOC(=O)CCc1ccc(O)c(O)c1`, the growth inhibition is 1.85%.

Turning to `Nc1cc(S(=O)(=O)c2ccc(O)c(N)c2)ccc1O`, the growth inhibition is -0.85%.

`Fc1ccc(P(c2ccc(F)cc2)c2ccc(F)cc2)cc1`: the growth inhibition is 9.6%.

With `C=CCCCCCCCCC(=O)Cl`, the growth inhibition was 3.35%.

As to `COc1cc(/C=N/NC(=O)c2cccs2)cc(OC)c1OC`, the growth inhibition is -26.1%.
